The target of experiment [1] is T1, Mitogen-activated protein kinase 13 (Homo sapiens) (UniProt O15264).
T1 sequence (whole entry): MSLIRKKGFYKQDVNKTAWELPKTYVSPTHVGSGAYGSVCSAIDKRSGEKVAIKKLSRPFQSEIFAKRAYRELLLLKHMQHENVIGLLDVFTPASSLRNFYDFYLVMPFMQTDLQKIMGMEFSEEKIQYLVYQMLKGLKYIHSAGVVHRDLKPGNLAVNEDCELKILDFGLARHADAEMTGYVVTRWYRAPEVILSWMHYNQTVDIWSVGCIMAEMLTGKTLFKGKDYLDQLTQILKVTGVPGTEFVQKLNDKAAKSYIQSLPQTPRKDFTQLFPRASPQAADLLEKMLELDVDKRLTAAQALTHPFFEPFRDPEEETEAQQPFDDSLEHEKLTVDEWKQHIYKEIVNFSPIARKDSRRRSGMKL
Particulars: at 1 µM.

Experiment [2] concerns the target T1, Mitogen-activated protein kinase 13 (Homo sapiens). The note with it: at 10 µM.
In experiment [3] the target is T2, Serine/threonine-protein kinase Sgk1 (Homo sapiens) (UniProt O00141).
T2 sequence (whole entry): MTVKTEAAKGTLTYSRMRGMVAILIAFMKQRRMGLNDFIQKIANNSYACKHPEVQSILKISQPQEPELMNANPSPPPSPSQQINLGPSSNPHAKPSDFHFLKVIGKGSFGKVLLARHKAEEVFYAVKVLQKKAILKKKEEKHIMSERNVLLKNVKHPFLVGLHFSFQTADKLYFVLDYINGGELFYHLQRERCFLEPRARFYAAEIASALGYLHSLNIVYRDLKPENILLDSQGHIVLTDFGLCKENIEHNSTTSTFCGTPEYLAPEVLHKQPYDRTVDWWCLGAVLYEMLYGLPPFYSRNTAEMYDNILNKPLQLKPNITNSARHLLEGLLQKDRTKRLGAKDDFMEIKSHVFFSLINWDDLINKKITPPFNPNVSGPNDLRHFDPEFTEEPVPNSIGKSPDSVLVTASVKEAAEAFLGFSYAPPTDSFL
The note with it: at 1 µM.

Experiment [4] has as its target T2, Serine/threonine-protein kinase Sgk1 (Homo sapiens). Particulars: at 10 µM.
For experiment [5], the target named is Serine/threonine-protein kinase SIK1 (Homo sapiens) (UniProt P57059). Particulars: at 1 µM.
For experiment [6] the target is unchanged. Particulars: at 10 µM.
The target of experiment [7] is SRSF protein kinase 1 (Homo sapiens) (UniProt Q96SB4). The note with it: at 10 µM.
For experiment [8], the target named is SRSF protein kinase 2 (Homo sapiens) (UniProt P78362). Particulars: at 1 µM.
The target is the same in experiment [9]. The note with it: at 10 µM.
The target in experiment [10] is Serine/threonine-protein kinase 33 (Homo sapiens) (UniProt Q9BYT3). The note with it: at 1 µM.
The target is the same in experiment [11]. The note with it: at 10 µM.
In experiment [12] the target is Tyrosine-protein kinase SYK (Homo sapiens) (UniProt P43405). The note with it: at 1 µM.
Experiment [13] has as its target T3, Serine/threonine-protein kinase Sgk2 (Homo sapiens) (UniProt Q9HBY8).
T3 sequence (whole entry): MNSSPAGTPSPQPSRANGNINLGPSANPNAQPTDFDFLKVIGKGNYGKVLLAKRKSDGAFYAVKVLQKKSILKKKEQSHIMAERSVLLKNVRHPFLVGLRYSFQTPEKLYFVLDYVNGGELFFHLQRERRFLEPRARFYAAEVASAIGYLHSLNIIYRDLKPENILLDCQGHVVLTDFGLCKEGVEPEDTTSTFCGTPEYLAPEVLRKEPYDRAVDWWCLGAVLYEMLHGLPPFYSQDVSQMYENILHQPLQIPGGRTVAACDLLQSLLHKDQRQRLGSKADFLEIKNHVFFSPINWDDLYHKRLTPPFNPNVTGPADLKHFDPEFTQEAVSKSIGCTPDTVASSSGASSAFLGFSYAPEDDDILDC
The note with it: at 10 µM.

Experiment [14] addresses T4, Serine/threonine-protein kinase Sgk3 (Homo sapiens) (UniProt Q96BR1).
T4 sequence (whole entry): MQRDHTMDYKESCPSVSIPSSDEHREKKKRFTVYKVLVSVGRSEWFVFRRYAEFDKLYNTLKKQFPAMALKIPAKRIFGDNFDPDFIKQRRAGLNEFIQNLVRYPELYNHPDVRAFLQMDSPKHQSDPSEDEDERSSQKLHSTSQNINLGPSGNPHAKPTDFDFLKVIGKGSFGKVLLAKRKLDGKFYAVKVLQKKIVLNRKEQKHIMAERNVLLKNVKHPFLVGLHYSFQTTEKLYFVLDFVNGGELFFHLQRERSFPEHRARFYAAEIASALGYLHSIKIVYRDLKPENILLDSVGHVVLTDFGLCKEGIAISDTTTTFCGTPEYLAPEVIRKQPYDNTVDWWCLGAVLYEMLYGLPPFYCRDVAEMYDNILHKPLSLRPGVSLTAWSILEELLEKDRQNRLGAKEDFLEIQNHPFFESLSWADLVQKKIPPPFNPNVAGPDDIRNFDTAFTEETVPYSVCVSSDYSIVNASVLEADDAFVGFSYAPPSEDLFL
Particulars: at 10 µM.

Experiment [15] deals with Mitogen-activated protein kinase 11 (Homo sapiens) (UniProt Q15759). The note with it: at 1 µM.
The target is the same in experiment [16]. Particulars: at 10 µM.
Experiment [17] addresses T3, Serine/threonine-protein kinase Sgk2 (Homo sapiens). The note with it: at 1 µM.
For experiment [18], the target named is SRSF protein kinase 1 (Homo sapiens) (UniProt Q96SB4). Particulars: at 1 µM.
The target in experiment [19] is Serine/threonine-protein kinase PLK2 (Homo sapiens) (UniProt Q9NYY3). Particulars: at 1 µM.
For experiment [20] the target is unchanged. Particulars: at 10 µM.

Sequence of Mitogen-activated protein kinase 11 (Homo sapiens) (Q15759 whole entry): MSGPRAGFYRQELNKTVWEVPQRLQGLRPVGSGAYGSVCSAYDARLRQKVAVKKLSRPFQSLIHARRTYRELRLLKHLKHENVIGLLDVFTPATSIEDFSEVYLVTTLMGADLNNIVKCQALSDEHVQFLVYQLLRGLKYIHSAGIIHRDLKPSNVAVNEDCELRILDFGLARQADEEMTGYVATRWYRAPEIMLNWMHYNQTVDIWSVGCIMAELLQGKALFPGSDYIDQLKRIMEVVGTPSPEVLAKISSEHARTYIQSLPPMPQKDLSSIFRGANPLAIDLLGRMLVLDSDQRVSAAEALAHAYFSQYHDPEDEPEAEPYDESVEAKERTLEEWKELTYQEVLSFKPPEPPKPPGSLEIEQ
Sequence of Serine/threonine-protein kinase 33 (Homo sapiens) (Q9BYT3 whole entry, looked up): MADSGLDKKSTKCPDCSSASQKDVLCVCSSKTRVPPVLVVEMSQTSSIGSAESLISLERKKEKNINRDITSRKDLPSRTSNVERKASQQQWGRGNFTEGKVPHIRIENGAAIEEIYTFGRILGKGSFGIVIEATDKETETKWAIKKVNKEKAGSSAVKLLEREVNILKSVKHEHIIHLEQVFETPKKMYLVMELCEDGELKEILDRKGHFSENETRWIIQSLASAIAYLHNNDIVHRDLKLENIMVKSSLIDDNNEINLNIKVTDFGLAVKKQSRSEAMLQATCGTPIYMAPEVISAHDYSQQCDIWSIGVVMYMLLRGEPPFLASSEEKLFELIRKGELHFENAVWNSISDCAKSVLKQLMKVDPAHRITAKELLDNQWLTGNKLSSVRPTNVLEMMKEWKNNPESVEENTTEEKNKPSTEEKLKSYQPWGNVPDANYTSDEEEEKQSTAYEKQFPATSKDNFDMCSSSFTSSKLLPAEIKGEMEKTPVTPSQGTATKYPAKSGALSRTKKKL
Sequence of SRSF protein kinase 2 (Homo sapiens) (P78362 whole entry, looked up): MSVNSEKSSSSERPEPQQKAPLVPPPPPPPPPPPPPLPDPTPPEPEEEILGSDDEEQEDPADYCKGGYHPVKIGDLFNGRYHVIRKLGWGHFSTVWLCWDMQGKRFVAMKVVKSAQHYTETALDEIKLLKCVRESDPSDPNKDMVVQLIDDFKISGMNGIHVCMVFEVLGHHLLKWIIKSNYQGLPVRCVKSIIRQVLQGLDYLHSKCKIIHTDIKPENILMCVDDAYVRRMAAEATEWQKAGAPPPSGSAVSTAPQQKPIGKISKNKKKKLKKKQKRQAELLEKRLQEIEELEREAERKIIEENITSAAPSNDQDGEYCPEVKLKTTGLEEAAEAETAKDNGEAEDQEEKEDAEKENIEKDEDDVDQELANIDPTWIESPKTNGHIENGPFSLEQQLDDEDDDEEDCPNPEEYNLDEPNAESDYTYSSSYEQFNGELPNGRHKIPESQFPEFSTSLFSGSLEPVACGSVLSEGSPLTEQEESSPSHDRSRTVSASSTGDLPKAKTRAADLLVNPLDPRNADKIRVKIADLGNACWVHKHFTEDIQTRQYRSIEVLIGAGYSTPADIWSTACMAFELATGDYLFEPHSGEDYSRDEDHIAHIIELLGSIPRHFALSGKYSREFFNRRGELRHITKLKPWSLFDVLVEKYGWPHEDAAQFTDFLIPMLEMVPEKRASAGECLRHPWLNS
Sequence of Serine/threonine-protein kinase SIK1 (Homo sapiens) (P57059 whole entry): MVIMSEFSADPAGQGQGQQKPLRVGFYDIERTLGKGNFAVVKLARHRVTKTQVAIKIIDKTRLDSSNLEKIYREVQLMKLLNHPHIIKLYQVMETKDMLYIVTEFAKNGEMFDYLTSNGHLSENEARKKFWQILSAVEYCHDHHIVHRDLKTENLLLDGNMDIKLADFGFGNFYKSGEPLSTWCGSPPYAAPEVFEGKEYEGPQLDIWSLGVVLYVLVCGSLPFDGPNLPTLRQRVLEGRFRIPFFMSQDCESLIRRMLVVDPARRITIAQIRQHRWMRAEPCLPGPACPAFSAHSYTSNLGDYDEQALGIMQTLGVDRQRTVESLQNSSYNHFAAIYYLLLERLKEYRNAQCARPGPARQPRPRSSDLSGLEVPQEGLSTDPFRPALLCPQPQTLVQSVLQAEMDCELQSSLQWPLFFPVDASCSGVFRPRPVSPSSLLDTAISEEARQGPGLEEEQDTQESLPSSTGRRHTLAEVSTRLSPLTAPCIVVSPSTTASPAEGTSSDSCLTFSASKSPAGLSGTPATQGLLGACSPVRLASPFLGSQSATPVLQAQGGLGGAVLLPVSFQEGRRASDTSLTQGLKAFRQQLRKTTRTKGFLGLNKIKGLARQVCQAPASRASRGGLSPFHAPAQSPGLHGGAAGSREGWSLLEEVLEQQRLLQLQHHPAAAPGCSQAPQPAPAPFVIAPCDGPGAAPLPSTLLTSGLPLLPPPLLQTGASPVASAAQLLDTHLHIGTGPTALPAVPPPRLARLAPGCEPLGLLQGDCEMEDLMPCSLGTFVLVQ
Sequence of SRSF protein kinase 1 (Homo sapiens) (Q96SB4 whole entry): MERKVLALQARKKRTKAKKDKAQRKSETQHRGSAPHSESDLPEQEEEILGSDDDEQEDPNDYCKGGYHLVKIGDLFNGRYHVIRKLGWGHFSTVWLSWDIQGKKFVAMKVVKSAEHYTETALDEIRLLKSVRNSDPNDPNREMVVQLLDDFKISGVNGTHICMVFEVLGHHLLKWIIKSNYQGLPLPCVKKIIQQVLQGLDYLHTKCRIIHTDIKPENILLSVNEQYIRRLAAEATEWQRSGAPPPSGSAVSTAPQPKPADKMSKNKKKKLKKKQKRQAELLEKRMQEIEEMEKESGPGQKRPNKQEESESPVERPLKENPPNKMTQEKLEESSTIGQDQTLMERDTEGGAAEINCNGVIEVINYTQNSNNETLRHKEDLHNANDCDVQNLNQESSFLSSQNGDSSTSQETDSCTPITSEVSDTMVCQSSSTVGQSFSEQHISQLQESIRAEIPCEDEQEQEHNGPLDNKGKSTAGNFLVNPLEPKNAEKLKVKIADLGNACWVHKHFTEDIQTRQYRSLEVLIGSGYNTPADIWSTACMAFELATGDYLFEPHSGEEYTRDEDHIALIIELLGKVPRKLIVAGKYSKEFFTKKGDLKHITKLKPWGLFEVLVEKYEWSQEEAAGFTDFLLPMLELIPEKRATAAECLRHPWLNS
Sequence of Serine/threonine-protein kinase PLK2 (Homo sapiens) (Q9NYY3 whole entry, looked up): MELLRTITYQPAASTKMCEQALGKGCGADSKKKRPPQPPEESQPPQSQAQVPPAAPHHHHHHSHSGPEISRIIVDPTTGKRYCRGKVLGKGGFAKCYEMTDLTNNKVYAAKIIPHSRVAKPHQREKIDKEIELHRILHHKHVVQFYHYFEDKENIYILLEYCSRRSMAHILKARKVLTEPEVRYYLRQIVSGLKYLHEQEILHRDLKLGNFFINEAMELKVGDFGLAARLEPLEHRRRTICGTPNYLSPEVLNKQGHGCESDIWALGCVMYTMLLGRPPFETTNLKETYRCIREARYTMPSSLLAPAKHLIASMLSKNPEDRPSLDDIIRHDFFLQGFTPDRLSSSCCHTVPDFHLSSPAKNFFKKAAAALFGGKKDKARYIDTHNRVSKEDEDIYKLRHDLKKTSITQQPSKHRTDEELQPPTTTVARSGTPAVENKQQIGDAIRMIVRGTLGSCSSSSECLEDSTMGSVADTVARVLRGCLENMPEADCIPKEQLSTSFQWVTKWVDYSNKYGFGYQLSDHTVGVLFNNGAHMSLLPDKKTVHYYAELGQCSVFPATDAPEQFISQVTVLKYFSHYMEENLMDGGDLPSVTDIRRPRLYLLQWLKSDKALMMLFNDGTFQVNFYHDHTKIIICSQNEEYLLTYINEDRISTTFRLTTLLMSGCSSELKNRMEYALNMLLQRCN

For the compound `CCN(CC)C(=O)c1ccc(Nc2nc(OCC3CCCCC3)c3nc[nH]c3n2)cc1`, the residual activity in experiment [1] was 99%; in experiment [2] it was 64%; in [3], 77%; in [4] it was 61%; in experiment [5], 37%; in [6], 4%. In addition, the residual activity in [7] turned out to be 43%; in [8] it was 74%; in experiment [9], 31%; in experiment [10] it was 82%; in [11], 18%; in [12], 64%.
`N#CCCc1ccc2c(c1)-c1[nH]c3ccc([N+](=O)[O-])cc3c1CC(=O)N2`: the residual activity is 55% in experiment [2]; 79% in [4]; 72% in experiment [13]; 78% in experiment [14]; 100% in [10]; 52% in [11]. In experiment [12], the residual activity was found to be 56%.
Take `COc1cccc(-c2cc(=O)c3ccccc3o2)c1N`: the residual activity in [15] worked out at 101%; in [16], 92%; in [1] it was 99%; in [2], 96%; in experiment [3], 79%; in experiment [4], 120%. For the same compound, the residual activity in experiment [17] was 89%; in experiment [13], 95%; in experiment [14], 86%; in [5] it was 140%; in experiment [6], 124%; in experiment [18] it was 104%. In addition, the residual activity turned out to be 109% in experiment [7]; 104% in experiment [8]; 88% in [9]; 100% in experiment [10]; 97% in [11]; 108% in experiment [19]. Besides, the residual activity in experiment [20] and in [12] was 104% in each case.
Turning to `COc1cc2ncnc(Nc3ccc(Oc4ccccc4)cc3)c2cc1OC`, the residual activity was 102% in experiment [15]; 90% in experiment [16]; 110% in [1]; 96% in [2]; 125% in [14]; 66% in experiment [5]. For the same compound, the residual activity stood at 8% in experiment [6]; 106% in experiment [18]; 90% in experiment [7]; 105% in experiment [8]; 90% in experiment [9]; 98% in experiment [10]. The residual activity in [11] was 88%; in [19] it was 104%; in [20], 105%; in experiment [12], 110%.
For the compound `CN(C)c1ccc(/C=C2\C(=O)Nc3ccccc32)cc1`, the residual activity in experiment [15] is 107%; in [16], 99%; in experiment [1], 132%; in [2], 102%; in experiment [3], 96%; in experiment [4], 73%. In addition, the residual activity in experiment [17] came to 83%; in [13], 63%; in experiment [14], 81%; in experiment [5], 88%; in experiment [6], 88%; in experiment [18] it was 97%. Further, the residual activity worked out at 101% in experiment [7]; 108% in [8]; 85% in experiment [9]; 78% in [11]; 106% in [19]; 98% in experiment [20]. Besides, in experiment [12], the residual activity is 123%.
As to `Cn1cc(/C=C2\C(=O)Nc3ccc(S(N)(=O)=O)cc32)c2ccccc21`, the residual activity amounted to 98% in experiment [15]; 99% in [16]; 98% in experiment [2]; 85% in [3]; 58% in [4]; 74% in experiment [17]. For the same compound, the residual activity was determined as 61% in experiment [13]; 86% in [14]; 24% in experiment [5]; 11% in [6]; 39% in [18]; 13% in experiment [7]. In addition, the residual activity came to 36% in experiment [8]; 13% in experiment [9]; 22% in [10]; 10% in [11]; 94% in experiment [19]; 65% in [20]. Besides, the residual activity in [12] was 38%.
`Cc1cncc2cccc(S(=O)(=O)N3CCCN(C(=O)CN)C[C@H]3C)c12`: the residual activity was 100% in [15]; 95% in experiment [16]; 97% in experiment [1]; 98% in experiment [2]; 88% in experiment [3]; 88% in experiment [14]. Moreover, the residual activity turned out to be 84% in experiment [5]; 90% in experiment [6]; 94% in [8]; 94% in [9]; 93% in experiment [20].
For the compound `COc1ccc(S(=O)(=O)N(CCO)c2ccccc2CN(C)C/C=C/c2ccc(Cl)cc2)cc1`, the residual activity in experiment [15] is 94%; in experiment [16], 88%; in [1], 106%; in experiment [2] it was 92%; in [3] it was 85%; in [4], 89%. The residual activity in experiment [17] was determined as 115%; in experiment [13], 96%; in [14] it was 78%; in experiment [5], 119%; in experiment [6] it was 79%; in experiment [18], 117%. The residual activity is 96% in experiment [7]; 105% in experiment [8]; 81% in experiment [9]; 93% in [10]; 91% in [11]; 99% in [20]. Also, the residual activity in experiment [12] amounted to 97%.
On to `Oc1n[nH]c2nnc(-c3c(-c4ccccc4)nn4ccccc34)cc12`, for which the residual activity in experiment [15] was 94%; in experiment [16], 91%; in [1] it was 96%; in [2] it was 96%; in experiment [3], 69%; in experiment [4], 86%. For the same compound, the residual activity in experiment [17] was 96%; in experiment [13], 80%; in experiment [14], 81%; in [5], 109%; in experiment [6] it was 89%; in experiment [18], 97%. Besides, the residual activity in experiment [7] came to 96%; in experiment [8] it was 101%; in experiment [9], 98%; in experiment [10], 95%; in [11], 86%; in [19], 97%. In addition, the figures for the residual activity in experiment [20] and in experiment [12] were 99% and 106%, respectively.
For the compound `Cc1nc2cc3nc(-c4cccs4)cnc3cc2n1C`, the residual activity in experiment [15] turned out to be 100%; in experiment [16], 97%; in [1] it was 112%; in experiment [2], 103%; in experiment [3], 113%; in [17] it was 104%. Besides, the residual activity was 64% in experiment [13]; 98% in [14]; 100% in experiment [5]; 88% in [6]; 99% in experiment [18]; 107% in [7]. Further, the residual activity in experiment [8] was 98%; in experiment [9], 86%; in [10], 106%; in [11] it was 100%; in [19] it was 102%; in experiment [20], 95%. Moreover, in experiment [12], the residual activity is 131%.
Take `COc1cc2ncnc(N3CCN(C(=O)Nc4ccc(Oc5ccccc5)cc4)CC3)c2cc1OC`: the residual activity turned out to be 91% in [16]; 112% in [1]; 84% in [2]; 101% in [17]; 141% in [13]; 87% in experiment [5]. Further, the residual activity was found to be 87% in experiment [6]; 103% in experiment [18]; 105% in experiment [7]; 102% in experiment [8]; 95% in experiment [9]; 88% in experiment [10]. Also, the residual activity in [11] turned out to be 96%; in [19], 107%; in experiment [20] it was 101%; in [12], 101%.
Regarding `CC(C)n1cnc2c(NCc3ccccc3)nc(NCCCO)nc21`, the residual activity in experiment [15] turned out to be 100%; in experiment [16], 109%; in [1], 76%; in experiment [2] it was 90%; in experiment [3], 97%; in experiment [4] it was 105%. The residual activity in experiment [17] was found to be 79%; in experiment [13], 67%; in experiment [14] it was 76%; in [5], 116%; in experiment [6], 100%; in experiment [18], 78%. For the same compound, the residual activity in experiment [7] stood at 37%; in experiment [8], 93%; in [9] it was 37%; in [10], 93%; in experiment [11] it was 71%; in experiment [19] it was 94%. Moreover, the residual activity in [20] is 88%; in [12], 103%.

Values taken from ChEMBL document CHEMBL2218924, “A broad activity screen in support of a chemogenomic map for kinase signalling research and drug discovery” (Biochem J, 2013).
